# This is part of a sample that, as a whole, favours compounds with a hit. Of some 83,000 tested, about 20% had one in any assay.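 Single-dose data. Exposure time 48 hours. Values below 10 considered active.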 Values without a mark were called inactive. Active and inactive are the calls of the source.
# Experiments:
# Test in all cases: NCI-60 one-dose screen, 48 h (100 = growth as untreated, 0 = no growth, -100 = all killed)
# Conditions in all cases: 10 µM unless noted
# [1] = test system: HCT-15 colon
# [2] = test system: HT29 colon
# [3] = test system: SNB-75 CNS
# [4] = test system: SNB-19 CNS
# [5] = test system: U251 CNS
# [6] = test system: PC-3 prostate
# [7] = test system: SK-MEL-5 melanoma
# [8] = test system: UACC-62 melanoma
# [9] = test system: LOX IMVI melanoma
# [10] = test system: SK-MEL-28 melanoma
SMILES,growth [1],growth [2],growth [3],growth [4],growth [5],growth [6],growth [7],growth [8],growth [9],growth [10]
CC(O)CCC(C)[N+](=O)[O-] (stereo not given),102%,113%,83.3%,99.9%,99.2%,102%,102%,95.4%,100%,98.3%
CCC(C)C1NC(=O)C(CCCCN)NC(=O)C(CCCCN)NC(=O)C(CC(C)C)NC(=O)C(CCCCN)NC(=O)C(C(C)CC)NC(=O)C(C(C)C)NC(=O)C(C(C)CC)NC(=O)C(CCCCN)NC(=O)C(CCCCN)NC(=O)C(C)NC(=O)C(CCCCN)NC(=O)C(CC(C)C)NC1=O (stereo not given),35.4%,5.52% (active),36.9%,20.9%,6.7% (active),6.52% (active),2.11% (active),22.1%,50.5%,48.2%
Cc1nnc(-c2cc3c(ccc4ccccc43)oc2=O)c2cn(-c3ccc(Cl)cc3)nc12,87.4%,95.4%,82.4%,96.4%,87.1%,88.6%,96%,90.9%,79.9%,118%
N#CCCCCCCCCCCC#N,99.4%,95.7%,103%,109%,105%,95.8%,110%,101%,99.4%,111%
Nc1cc2c(cc1Br)[nH]c(=O)c1ccccc12,58.3%,22.4%,94.3%,58.6%,40.3%,42.9%,0.102% (active),73.4%,25.1%,78.4%
O=C(Nc1cccc(Cn2c(=O)[nH]c3ccc(Oc4ncccn4)cc3c2=O)c1)c1cccc(F)c1,83%,75.7%,75%,72.6%,82.3%,64.3%,65.5%,58.4%,86%,93.8%
CCCCCCCCCCCCCCCCNC(=S)N/N=C/c1ccc(OC)cc1,108%,102%,113%,99.8%,97.9%,88.5%,99.9%,93.2%,108%,109%
S=C(N/N=C/c1cc(Cl)cc(Cl)c1)NC12CC3CC(CC(C3)C1)C2,84.9%,49.9%,45.6%,93.6%,40.6%,75.5%,97%,89.5%,45.1%,90.9%
O=C(Nn1cnc2ccccc21)N1CCCC1,112%,109%,107%,110%,99.8%,106%,113%,105%,98.1%,116%
CC[n+]1c(C)ccc2cc(C)ccc21,94.5%,108%,83.7%,92.7%,93.5%,104%,99.2%,96.1%,90.8%,105%
